# Only some compounds are listed: those with a hit (about 1.5% of all), similar ones and a draw of the others.
# Mtb MbtI inh: MbtI salicylate synthase inhibitors, primary screen, biochemical, fluorescence intensity; 100,000 compounds, 0.89% hits; inhibition, % (test concentration not listed); purified MbtI enzyme, fluorescence intensity read-out; P9WFX0; in the data active = inhibition mostly above about 56%, no sharp cut-off; inactive = mostly below about 77%
# AID504770: growth inhibition of E. coli YBA685, primary screen, V. cholerae RctB inhibitors. z-score (concentration not given with the values). E. coli YBA685 rctB-dependent plasmid, OD600 growth, 3 h; active compounds read low. 130,000 compounds, 0.27% hits; in the data active = z-score below about -2, passing the limit was not always enough
# MenB inh: M. tuberculosis MenB inhibitors, primary screen, biochemical, absorbance. inhibition, % (no concentration beside the values). MenB enzyme assay, absorbance read-out. 1,4-dihydroxy-2-naphthoyl-CoA synthase (Mycobacterium tuberculosis (strain ATCC 25618 / …. 100,000 compounds, 0.43% hits; in the data active = inhibition above about 21%, passing the limit was not always enough
# Polio RdRp inh: poliovirus RdRp elongation inhibitors, primary screen, biochemical, fluorescence polarization, total intensity. Genome polyprotein (Poliovirus type 1 (strain Mahoney)), P03300. poliovirus polymerase elongation; active compounds read low. 150,000 compounds, 0.66% hits. % elongation, % (compound at 16.7 µg/mL); in the data active = % elongation below about 90%
# Target sequence (P03300 1749-2209 limits assumed): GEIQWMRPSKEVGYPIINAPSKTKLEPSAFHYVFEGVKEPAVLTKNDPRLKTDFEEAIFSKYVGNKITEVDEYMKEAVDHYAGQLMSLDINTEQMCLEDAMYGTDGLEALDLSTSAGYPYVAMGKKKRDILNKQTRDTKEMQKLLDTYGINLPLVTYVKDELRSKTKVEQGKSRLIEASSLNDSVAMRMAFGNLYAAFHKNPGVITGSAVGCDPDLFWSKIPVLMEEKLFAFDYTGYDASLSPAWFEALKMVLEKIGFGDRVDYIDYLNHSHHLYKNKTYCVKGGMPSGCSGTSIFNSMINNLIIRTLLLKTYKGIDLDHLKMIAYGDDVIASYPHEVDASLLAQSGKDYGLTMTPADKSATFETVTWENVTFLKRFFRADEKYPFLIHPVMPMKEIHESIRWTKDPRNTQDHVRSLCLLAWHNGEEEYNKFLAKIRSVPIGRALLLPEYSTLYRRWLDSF
# An asterisk follows results filed as active; i = inactive; / = no result given; ! = not active in a repeat.
SMILES,Mtb MbtI inh,AID504770,MenB inh,Polio RdRp inh
Cc1cnc(N)c(C)n1,104,-0.7,5,103
Cc1cccc(NC(=O)c2ccccn2)c1,17,0.15,-15,101
Cn1cnnc1SC1c2cccc3cccc(c23)C1NS(C)(=O)=O (stereo not given),/,0.75,/,/
C=CCn1c(NC(=O)c2ccccc2)c(C(=O)OCC)sc1=S,78*,-0.05,-137,96
COC(=O)C1C(O)=C(C=Nc2ccccc2)C(=O)CC1(C)C (stereo not given),31,0.6,34*,101
CC1=CC(=O)C(N(C)c2ccccc2)=CC1=O,85*,-0.95,/,103
Cc1c(C)n(CC(O)CN2CCN(CCO)CC2)c2ccccc12 (stereo not given),/,0.4,/,/
O=C1C(=Cc2ccccc2)C(=O)c2ccccc21,95*,0.85,-96,93
CCOC(=O)c1cc(C(=O)OCC)n(C)n1,/,-0.2,-5,104
COCCn1c(C)cc(/C=N/n2c(C)nc3ccccc3c2=O)c1C,-2,-0.3,2,104
CCCN1CCN(Cc2ccc(OCC(=O)Nc3ccc(Br)cc3)c(OC)c2)CC1,-12,0.6,6,94
COCC(C)N=C1NN=C(c2cc(C)n(CC3COc4ccccc4O3)c2C)CS1 (stereo not given),0,0.65,-18,104
Cc1c(-c2ccccc2)sc(N)c1C(=O)N1CCCCC1,84,0.25,-13,70*
COc1ccccc1OCc1cccc(C(=O)N2CCCCCC2)c1,6,0.2,-19,102
CNC1(C#N)CCC(C)CC1 (stereo not given),-9,-2.3*,-41,103
C=CCSc1nnc(NC(=O)NC2CCCCC2)s1,-10,-2.8*,-17,105
CC1=CC(=O)C(CCCCCC2=CC(=O)C(C)=CC2=O)=CC1=O,95*,1.3,7,103
Cc1cc(C(C)(C)CC(C)(C)C)ccc1OCCOCC[N+](C)(C)Cc1ccccc1,-16,0.25,0,94*!
CCn1c(=O)c2sccc2n2c(CCCC(=O)N3CCN(c4ccc(OC)cc4)CC3)nnc12,/,/,/,49*
O=C(O)CCC(=O)OC[C@@H](NC(=O)C(Cl)Cl)[C@H](O)c1ccc([N+](=O)[O-])cc1,-15,-1.2,-1,100
Cc1cc(NS(=O)(=O)c2ccc(N3C(=O)C=CC3=O)cc2)no1,93*,2.2,12,98
O=C1N=c2ccccc2=C1c1sc(=O)[nH]c1O,14,-0.45,-254,96
Cc1cccc(C(N)=S)c1,62*,-0.2,-17,98
Cc1cc(=S)[nH]c2ccccc12,61*,1,-40,104
Cc1cccc(NC(=O)c2nc(S(C)(=O)=O)ncc2Cl)c1,/,/,/,103
SMILES,Mtb MbtI inh,AID504770,MenB inh,Polio RdRp inh
CN(CC(=O)O)Cc1cccnc1,-4,-0.3,26*,99
O=C(c1nsc2ccccc12)N1CCCCC1,1,1.2,4,103
Cc1sc(NC(=O)C(C)Oc2ccc(Cl)cc2Cl)c(C(N)=O)c1C (stereo not given),/,1.5,-23,75*
COc1ccccc1NC(=O)CSCc1cnc(C)c(O)c1CO,/,2.1,/,/
N#CC(C#N)=Cc1ccc(O)c(Cl)c1,61*,-0.8,i,100
Cn1c(SCc2cnc(-c3ccccc3)s2)nnc1C1COc2ccccc2O1 (stereo not given),-11,0.05,-8,102
S=c1[nH]nc(C2COc3ccccc3O2)o1 (stereo not given),73*!,-0.65,-121,98
C=CCn1c(SCC(=O)N2CC(C)CC(C)C2)nc2ccccc2c1=O (stereo not given),-9,-0.3,-5,104
O=C1CCCC(=O)C1C(c1ccc(-c2cc(C(F)(F)F)ccc2Cl)o1)C1C(=O)CCCC1=O,99*,-0.85,-20,102
O=c1[nH]c(-c2ccco2)nc2sc3c(c12)CCCC3,i,-0.3,/,103
CS(=O)(=O)Nc1ccc2c(c1)nc1n2CCN(Cc2ccccc2)C1,-25,-0.8,-2,104
CCC(=O)Nc1nc(-c2ccc(C)cc2C)cs1,/,2,/,/
Cc1cc(C)n(CCc2nc(-c3ccc(C)c(C)c3)cs2)n1,73*,0.55,-47,82*
O=C1C=CC(=O)C(CCCCCCC2=CC(=O)C=CC2=O)=C1,96*,-0.1,11,101
CCc1ccc(C(=S)N2CCOCC2)cc1,26,-0.55,0,100
C=CCNC(=S)Nc1ccccc1,0,-0.4,-19,101
O=c1[nH]c(CSc2ccccn2)nc2ccsc12,96*,0.65,-22,128
C=CCn1c(CSc2ccc(C)cc2)n[nH]c1=S,74*,-0.15,-75,96
Cc1cccc(N(C)c2nc3ccc(Cl)cc3n3cnnc23)c1,2,1.6,-42,103
O=S1(=O)CCN(Cc2cccc(C(F)(F)F)c2)CC1,/,-2.7*,/,/
O=C(CCNS(=O)(=O)c1ccccc1)N1CCCC1,-8,0.25,2,102
CCOc1ccc(CCNC(=O)c2cccc3c2SCCC3=O)cc1OCC,-11,0.05,-11,101
Cc1ccc(NC(=S)C(C#N)C(N)=O)cc1Cl (stereo not given),74*,-0.6,-1,102
O=C1c2ccccc2C(=O)N1Cn1ncc(Cl)c(Cl)c1=O,1,-0.65,-16,106
O=C(O)CN=C1NC2(CCCC2)Cc2ccccc21,-1,1.3,34*,100
SMILES,Mtb MbtI inh,AID504770,MenB inh,Polio RdRp inh
CCOc1ccc(N2CC(c3nc4ccccc4n3C(C)C)CC2=O)cc1 (stereo not given),-1,0.85,-6,102
C=CCNC(=O)c1ccccc1SC,9,1.6,-17,103
O=C(O)CCC1NC(=O)NC1=O (stereo not given),-9,1.4,-9,101
N#Cc1c(N)c(C#N)c(-c2ccccc2)c2c1CCCC2,/,1.4,-7,108
O=C(c1ccc(Cn2c(=O)[nH]c3ccsc3c2=O)cc1)N1CCCCC1,-9,-0.1,2,102
CC(C)c1nnc(NC(=O)C2CCN(C(=O)c3ccco3)CC2)s1,64,2.3,-58,105
O=C1C=CC(=O)N1c1ccc(C(F)(F)F)cc1,/,-1,/,/
CCc1nc(Nc2ccc(F)c(Cl)c2)c2c3c(sc2n1)CCCC3,/,/,/,85*
O=C(NCCc1ccccn1)C1CCN(C(=O)c2ccc(F)cc2)CC1,-16,-0.5,-3,106
O=S(=O)(Nc1nc2ccc(F)cc2s1)c1ccc(F)cc1F,13,-0.1,4,101
CS(=O)(=O)c1ncc(Cl)c(C(=O)Nc2cccc(Cl)c2)n1,81*,-0.95,10,102
Cn1c(C2CCCCC2)nc2ccccc21,1,1.2,28*,102
COc1ccc(S(=O)(=O)N2CCC(NC(=O)NC3CCCC3)CC2)cc1,42,-0.85,-14,102
O=c1c2c(-c3ccccc3)csc2nc2n1CCC2,/,0.15,-1,106

# Compound activity as filed in PubChem.
